Data taken from PubChem BioAssay (NCI).
This is part of a sample that, as a whole, favours compounds with a hit. Of some 83,000 tested, about 20% had one in any assay.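 Growth was measured after 48 h exposure to one concentration of compound in 96-well plates. Values under 10 count as active.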 A number with no mark means an inactive call. The source made the active and inactive calls.

These compounds were tested on CAKI-1 renal (assay: NCI-60 one-dose screen, 48 h (100 = growth as untreated, 0 = no growth, -100 = all killed)). Conditions: 10 µM unless noted.
Experimental: Growth inhibition of the CAKI-1 human tumor cell line is measured as a screen for anti-cancer activity. Cells are grown in 96 well plates and exposed to the test compound for 48 hours. Compounds are tested at a single concentration, which is 10^-5 M for most compounds. The reported endpoint is percent growth (GI% or GIPRCNT), where numbers from 0 - 100% represent growth inhibition, and numbers from -100% - 0 represent cell death. For example, a value of 40 represents 60% growth inhibition. A value of 0 means no net growth occurred over the course of the experiment. A value of -40 indicates 40% of cells at the beginning of the experiment died by the end of the experiment. A value of -100 means all cells are dead at the end of the experiment.
NCI-60 Human Tumor Cell Lines Screen was performed using the standard one-dose NCI protocol, which is described in more detail at https://dtp.cancer.gov/discovery_development/nci-60/default.htm.
Compounds with GIPRCNT values below 10 were considered active. Activity score was based on GIPRCNT using the following formula: […]
Score is 0 for GIPRCNT values of 100 or above, 50 for GIPRCNT values of 0, and 100 for GIPRCNT values of -100.
For N[C@H]1CN(C(=O)c2cc3cc(Br)c(F)c(F)c3[nH]2)C[C@@H]1O, the growth was 79.4%.
In the case of COc1cc(-c2nn(-c3cccc(NC(=O)c4cccc(C(F)(F)F)c4)c3)cc2-c2ccncc2)ccc1Cl, the growth is reported as 44.7%.
With O=C1c2c(c3c4ccccc4n(CCCCCCBr)c3c3[nH]c4ccccc4c23)C(=O)N1O the growth was -23.7% (active).
In the case of OCc1ncc(-c2ccccc2)s1, the growth is reported as 81.8%.
CCC(=O)OC1=CN2C(=NC(c3ccc(N)cc3)=CC2c2cc(OC)c(OC)c(OC)c2)S1 (stereo not given) was tested, and the growth was 75.1%.
Work on O=C1NC(=C(Cl)Cl)/C(=N/S(=O)(=O)N2CCC(C3(C(F)(F)F)N=N3)CC2)N1 yielded a growth of 74.5%.
Compound Cc1cc(N/N=C/c2nc(-c3ccc(Br)cc3)oc2C)c2cc(Br)ccc2n1 has a growth of 88.3%.
Compound Clc1cc(Cl)c2nc(-c3ccc(-c4ccc(/C=N/NC5=NCCN5)cc4)s3)cn2c1 has a growth of 91.9%.
Work on C=C[C@@H]1C[C@H](O)Cc2ccccc2N1 yielded a growth of 100%.
Work on Oc1ccc(Cl)cc1-c1cc(-c2ccc(F)cc2)n[nH]1 yielded a growth of 50.4%.
Compound N#Cc1c(Nc2ccccc2)nc2n(c1=O)-c1ccccc1Sc1ccccc1-2 has a growth of 70.8%.
CCCCN(CCCC)C(=N)c1ccnc2ccccc12 showed a growth of 108%.
With Cc1ccc(C(=O)C2=Cc3cc4ccccc4n3Cc3cnnn32)cc1 the growth was 101%.
Cc1[nH]c2ccc(F)cc2c1CCNC(=O)C1CCN(C(=O)c2ccccc2)CC1 was tested, and the growth was 68.2% [25 µM].
In the case of COc1cccc(-c2cc3c(O)cc(C#N)cc3[nH]2)c1, the growth is reported as 88.4%.
With C=C[C@@H]1C[C@@H]2Cc3cc(F)ccc3N1O2 the growth was 92.5%.
For O=C(Nc1cccc(-n2cc(-c3ccncc3)c(-c3ccc(Cl)c(O)c3)n2)c1)Nc1ccc(Cl)c(Cl)c1, the growth was 22.5%.
CCOC(=O)c1cc(C(=O)c2cc(OC)c(OC)c(OC)c2)n2c1ccc1ccccc12 gave a growth of 27.3%.
COc1cc(-c2nn(-c3cccc(NC(=O)c4ccc(N5CCOCC5)c(C(F)(F)F)c4)c3)cc2-c2ccncc2)ccc1Cl gave a growth of 39.9%.
Work on COc1ccc(-c2[nH]nc(N)c2-c2cc(OC)c3c(c2)OCO3)cc1 yielded a growth of 53.4%.
For CCOC(=O)CN1/C(=N/c2sc3c(c2C(=O)OCC)CCN(C(=O)OCC)C3)SC(=O)/C1=C\C(=O)OC, the growth was 86.6%.
With O=C(Nc1ccncc1)C(=O)c1cn(S(=O)(=O)c2ccccc2F)c2ccccc12 the growth was 35.6%.
For COc1cc2c(=O)n(C3CCCCCC3)c3c4cc[nH]c4ncc3c2cc1OC, the growth was 73.7%.
CCN(CC)c1ccc(N=O)cc1 was tested, and the growth was -13.4% (active).
Cc1ccc(-c2cc3nc(C(Cl)Cl)nc(-c4ccccc4C)n3n2)cc1 gave a growth of 48.1%.
Fc1ccc(-c2nc(-c3nc4ncccc4[nH]3)cc3c2[nH]c2ccccc23)cc1F gave a growth of 92.3%.
Work on O=C([O][Sn]([O]C(=O)c1ccccn1)([c]1ccccc1)[c]1ccccc1)c1ccccn1 yielded a growth of 76.5%.
For COc1ccc2c(c1)C(c1cc(OC)c3c(c1)OCO3)C1=C(COC1=O)N2 (stereo not given), the growth was 51.1%.
With COc1ccc2c(c1)NC1=C(C(=O)OC1)C2c1cc(OC)c2c(c1)OCO2 (stereo not given) the growth was 43.4%.
Cc1ccc(Nc2nnc(-c3ccc(Cl)cc3)o2)c(C)c1 showed a growth of 89.6%.
Cc1nn(-c2ccc([N+](=O)[O-])cc2)c2ncnc(NCCc3ccccc3)c12 gave a growth of 87.2%.
Work on COc1ccc(NC(=O)CSc2nc(-c3ccc(OC)c(OC)c3)cc(-c3cc(OC)c(OC)c(OC)c3)n2)cc1 yielded a growth of 83.8%.
Cc1ccc(S(=O)(=O)c2nc(-c3ccccc3)oc2S(C)(=O)=O)cc1 was tested, and the growth was -98.9% (active).
For CC(C)(C)n1cc(-c2ccnc(NCCCNS(=O)(=O)c3ccc(F)cc3)c2)c(-c2cccc(O)c2)n1, the growth was 55%.
In the case of COC(=O)c1cc(=O)nc(N/N=C/c2ccco2)s1, the growth is reported as 105%.
In the case of Cc1ccc(S(=O)(=O)NCCNc2nccc(-c3c(-c4cccc(N)c4)nc4sccn34)n2)cc1, the growth is reported as 81.8%.
For C=C1C(=O)O[C@H]2[C@H]1CC/C(Cn1cc(CNC(=O)c3cc4ccccc4[nH]3)nn1)=C\CC[C@@]1(C)O[C@@H]21, the growth was 80.8%.
In the case of COc1cc2c(cc1OCCCCCn1c3ccccc3c3ccccc31)N=C[C@@H]1CCCN1C2=O, the growth is reported as 38.3%.
In the case of FC(F)(F)c1cccc(-c2cn3c(ccc4ccccc43)n2)c1, the growth is reported as 71.4%.
In the case of CC(=O)Oc1csc(N(C(C)=O)c2cccc(C(F)(F)F)c2)n1, the growth is reported as 98.4%.
